Source: PubChem BioAssay AID707 (Columbia University Molecular Screening Center, 2007)
Hit rate of the full screen: of about 91,000 compounds, about 310 (0.34%) were called active. Rule as the data show it: active = inhibition above about 80%; inactive = the rest. What follows is part of a selection rich in actives, with near analogues and random picks from the rest.

Biological target: Bifunctional epoxide hydrolase 2 (Homo sapiens) (UniProt P34913)
Assay: sEH enzyme activity blockers – biochemical, human sEH, primary screen (AID 707)
Conditions: recombinant human sEH enzymatic activity assay; at 2 µM; active compounds read high

Bifunctional epoxide hydrolase 2 (Homo sapiens), sequence (P34913 whole entry, looked up): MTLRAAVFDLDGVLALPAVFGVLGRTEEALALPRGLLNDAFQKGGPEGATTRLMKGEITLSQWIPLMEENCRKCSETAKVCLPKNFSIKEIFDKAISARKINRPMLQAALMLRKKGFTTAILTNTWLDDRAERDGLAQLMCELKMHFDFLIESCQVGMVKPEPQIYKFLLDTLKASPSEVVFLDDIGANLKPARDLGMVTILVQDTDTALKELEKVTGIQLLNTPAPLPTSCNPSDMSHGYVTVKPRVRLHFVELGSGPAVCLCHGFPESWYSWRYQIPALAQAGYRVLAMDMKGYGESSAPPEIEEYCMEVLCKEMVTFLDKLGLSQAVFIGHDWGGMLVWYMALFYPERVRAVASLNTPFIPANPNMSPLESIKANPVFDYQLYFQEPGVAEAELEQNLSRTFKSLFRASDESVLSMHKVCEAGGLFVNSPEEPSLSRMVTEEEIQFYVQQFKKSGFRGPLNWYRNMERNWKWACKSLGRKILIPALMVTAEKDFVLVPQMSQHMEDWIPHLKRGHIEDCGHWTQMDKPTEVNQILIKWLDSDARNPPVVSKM

inhibition, inactive:
Cc1ccc(-n2nc(N)c3c(=O)oc(N(C)C)nc32)cc1 10.2%
CC(=O)Nc1cccc(/C(C)=N/NC(=O)c2ccccc2Cl)c1 7.7%
COc1cccc(NC(=O)C2c3cc(OC)c(OC)cc3C(=O)N(C)C2c2cccnc2)c1 (stereo not drawn) -8.1%
COCc1cc(C)nc2sc3c(=O)n(-c4cccc5ccccc45)nnc3c12 3.4%
Cc1occc1C(=O)NNC(=S)NCC(C)C -18%
O=C(/C=C/c1ccccc1)N/C(=C/c1ccccc1)C(=O)Nc1ccccc1O 2.8%
Clc1ccc(-c2cc(COc3ccccc3)no2)cc1Cl -1.1%
Cc1ccsc1C(C(=O)NC1CCCCC1)N(C(=O)Cc1cccs1)C1CC1 (stereo not drawn) 5.3%
CC(C)(CCl)C(=O)Nc1ccc(Sc2ccc(F)cc2)cc1 28.4%
Cc1ccc(/C=N/NC(=O)C(NC(=O)c2ccccc2)c2n[nH]c(=O)c3ccccc23)cc1 (stereo not drawn) -0.8%
N#Cc1cc([N+](=O)[O-])ccc1Oc1cccc(/C=N/NC(=O)c2ccc(Cl)cc2)c1 18.1%
CC(C)C(NS(=O)(=O)c1cccs1)C(=O)Nc1nc(C(C)(C)C)cs1 (stereo not drawn) 3.1%
O=C(CN1C(=O)NC2(CCCC2)C1=O)Nc1ccc(F)c(F)c1F -1.5%
CC1CCN(C(NC(=O)c2ccco2)C(=O)c2ccccc2)CC1 (stereo not drawn) -0.8%
CCOc1ccc(NC(=O)Nc2cc(C)on2)cc1 2.9%
O=C(Nc1ccn(Cc2ccccc2F)n1)c1ccc(COc2ccc(Cl)cc2Cl)o1 1.6%
COc1ccccc1NC(=O)[C@H](COCc1ccccc1)NC(=O)OC(C)(C)C -8.8%
Cc1ccc2nc(Nc3ccccc3O)nc(-c3ccccc3)c2c1 0.8%
C=CCNc1nc(N)c(C(=C(C#N)C#N)c2ccccc2)s1 4.9%
O=C(c1ccc(F)cc1)c1c[nH]c(C(=O)NCc2cccnc2)c1 -11.2%
CON(C)S(=O)(=O)c1ccc2c(c1)NC(=O)C1CCCN21 (stereo not drawn) -14.7%
Cc1cccc(NC(=S)Nc2ccc(Br)cc2)c1 17.8%
Cc1ccccc1N/N=C/c1ccc(N2CCOCC2)cc1 -9.2%
CC1Cc2ccccc2N1CC(=O)Nc1ccc2c(c1)OC(F)(F)O2 (stereo not drawn) 49.2%
Cc1ccc(-c2nnc(-n3nnc4ccccc43)c3ccccc23)cc1 -3.9%
O=C(CN1C(=O)NC(Cc2ccccc2)(Cc2ccccc2)C1=O)NCC1CCCCC1 -8.9%
CC(C)C(OC(=O)c1cccs1)C(=O)NC1CCCCC1 (stereo not drawn) -8.3%
N#C/C(=C(/O)Cc1cccc2ccccc12)c1nc2ccccc2s1 -15.9%
CC(C)N(c1ccccc1)c1ncnc(NCCC(=O)O)c1[N+](=O)[O-] -1.2%
Cc1noc(C)c1S(=O)(=O)N(CC(=O)NCc1ccc(Cl)cc1)c1ccc2c(c1)OCO2 14.5%
Cc1cc(Nc2ccccc2)nc(N)n1 3%
O=C(CNC(=O)Cc1ccccc1)NCC(=O)OCC(=O)c1ccccc1Cl -0.5%
O=C1CCN(C(=O)Nc2ccccc2)N1 2.7%
O=C(CNC(=O)OCc1ccccc1)Oc1cc2oc(=O)cc(-c3ccccc3)c2cc1Cl -5.2%
CCOc1cccc(SCc2noc(C(=O)NC(C)C)c2C(=O)O)c1 -1.8%
CCCCNCc1ccc(SC)cc1 10.8%
COC(=O)c1ccc(C(=O)Nc2cc(Cl)ccc2Cl)cc1NC(=O)c1ccccc1C -1.7%
COc1ccc(C(=S)Nc2ccccc2)cc1 4.8%
O=C(NNS(=O)(=O)c1ccc(Cl)cc1)C1CCN(Cc2ccccc2)CC1 -4%
CCOC(=O)C1=C(CN2CCc3ccccc32)NC(=O)NC1c1cc(C)ccc1C (stereo not drawn) -4.9%
O=C(CN1CCCCCC1)Nc1ccc(Br)cc1Br 9.4%
COc1ccc(-c2cc(C(=O)n3cnc4ccccc43)c3ccccc3n2)cc1 -13.6%
CS(=O)(=O)N1CCN(c2ccc(C(=O)NC3C4CC5CC(C4)CC3C5)cc2[N+](=O)[O-])CC1 (stereo not drawn) -10.1%
N#Cc1ccsc1NC(=O)CN1CCCCC1 -1.4%
Cc1cc2cc3c(N)[nH]nc3nc2cc1C 4.3%
CCOc1ccc(S(=O)(=O)Nc2nc3cc(OC)ccc3s2)cc1 -14.5%
O=C(NCCSCc1ccccc1)c1ccc(Cl)c(S(=O)(=O)N2CCOCC2)c1 78.5%
ONC(=Nc1ccc(Cl)cc1)c1ccccc1Cl -9.2%
Cc1nn(CC(=O)Nc2nc3ccccc3s2)c(C)c1[N+](=O)[O-] -6.1%
CONC(=O)c1cc(OCC(F)(F)F)ccc1OCC(F)(F)F 6%
Cc1cccc(-n2ncc(C#N)c2-n2cccc2)c1 0.9%
COC(=O)C(NC(=O)c1ccc(OC)cc1)(Nc1ncc(S(=O)(=O)c2ccc([N+](=O)[O-])cc2)s1)C(F)(F)F (stereo not drawn) -1.7%
O=C1CSC(c2ccccc2)N1c1nc(-c2ccc(Cl)cc2Cl)cs1 (stereo not drawn) 10.5%
CS(=O)(=O)N(CC(=O)Nc1ccc(F)cc1F)c1cccc([N+](=O)[O-])c1 1.3%
Cc1cc2c(c(=O)n1C)C(C(C)C)C(C#N)=C(N)O2 (stereo not drawn) -3.6%
COc1ccc(Cl)cc1NC(=O)CN(C)C(=O)CNC(=O)C12CC3CC(CC(C3)C1)C2 15.5%
O=C(Nc1ccc(-n2ccnc2P(=O)(O)c2ccccc2)cc1)c1ccccc1Br -9.1%
CCC(C)n1c(-c2cc(OC)c(OC)c(OC)c2)nc2nc3ccccc3nc21 (stereo not drawn) -0.7%
CCOC(=O)COc1cc(OCC(=O)OCC)c2c(=O)cc(-c3ccccc3)oc2c1 -14.8%
O=C(CCc1ccc(S(=O)(=O)N2CCOCC2)cc1)Nc1ccc2ccccc2c1 21.6%
COc1ccc(C(=O)N2CCc3cc(OC)c(OC)cc3C2c2cccc([N+](=O)[O-])c2)cc1 (stereo not drawn) 0.6%
Cc1cccc(N(C(=O)Cc2cccs2)C(C(=O)NC2CCCC2)c2ccsc2)c1 (stereo not drawn) 1.9%
O=C(O)c1ccccc1NC(=S)NC(NC(=O)c1ccccc1[N+](=O)[O-])C(Cl)(Cl)Cl (stereo not drawn) 7.4%
Cc1c(Br)c([N+](=O)[O-])nn1C(C)C(=O)Nc1nccs1 (stereo not drawn) -4.7%
O=C(CSCc1ccc([N+](=O)[O-])cc1)Nc1cccc(C(=O)Nc2ccccc2C(=O)O)c1 -3.9%
Cc1cc(C(=O)OCC(=O)Nc2ccc(F)c(F)c2)c(C)o1 7.9%
COC(=O)CN(C(=S)Nc1ccc(Cl)cc1)C1CC(=O)N(c2ccc(OC)cc2)C1=O (stereo not drawn) 12.2%
COc1ccc(C)cc1NC(=O)CCC(=O)Nc1nnc(C(F)(F)F)s1 15.2%
O=C(CCNS(=O)(=O)c1ccccc1C(F)(F)F)NCc1ccc2c(c1)OCO2 -4.3%
COc1cc(C(=O)NC(=S)NCc2ccco2)cc(OC)c1OC 12%
COc1ccc(OCC(=O)NN2Cc3ccccc3C2=N)cc1 4.7%
CCOC(=O)/C(=C\c1ccc([N+](=O)[O-])cc1)C(=O)c1cc(C(C)=O)c(Nc2ccccc2)s1 10.3%
NC(=O)C1(N2CCCCC2)CCN(C(=S)Nc2ccc(Cl)cc2)CC1 0.6%
CN(C)/C=C(\C#N)C(=O)c1cccnc1Oc1ccc(F)cc1F 12.8%
CCCCn1c(=S)[nH]c2cc(S(=O)(=O)N3CCCCC3)ccc21 6.5%
CC(=O)Nc1ccccc1C(=O)C(=O)Nc1ccc(F)cc1 -20.5%
Cc1ccc(-n2c(C)cc(/C=C(\C#N)C(=O)NCC3CCCO3)c2C)cc1 (stereo not drawn) 10.8%
O=C(Cn1cncn1)N/N=C/c1c2ccccc2cc2ccccc12 2%
Cc1cc([N+](=O)[O-])c(N2CCC[C@@H]2C(=O)O)c([N+](=O)[O-])c1 3.1%
CC(=O)c1cnc(SCCN2C(=O)c3ccccc3C2=O)nc1C 8.1%
CCn1c2ccccc2c2cc(NC(=O)C/C(C)=N/NC(=O)c3ccccc3N)ccc21 4.8%
CC(C)CNC(=S)NNC(=O)c1ccccc1OC(F)F -9.6%
O=C(NNC(=O)c1cccnc1)Nc1ccccc1 -21.5%
CCOC(=O)NCc1ccc2c(c1)OCO2 4.7%
COc1ccc(/C=C2\CCCC3C2=NN(C(=O)c2scnc2C)C3c2ccc(OC)cc2)cc1 (stereo not drawn) -10.6%
O=C(Nc1ccc2oc(-c3ccc4ccccc4c3)nc2c1)c1cccs1 34.6%
CO/N=C/c1ccc(N2CCN(C(=O)c3cccc(Cl)c3)CC2)c([N+](=O)[O-])c1 -9.1%
Cc1cccc(-n2cnc(C(=O)Nc3cccnc3)c2)n1 -6.9%

inhibition, active:
CCCCCC(=O)Nc1ccc2oc(-c3ccncc3)nc2c1 84.3%
CCc1c(C)nc2ncnn2c1N1CCC(C(=O)NCc2ccc3c(c2)OCO3)CC1 83.3%
COc1ccc(CCNC(=O)c2ccc3c(c2)NC(=O)C(N2CCOCC2)S3)cc1OC (stereo not drawn) 100%
O=C(/C=C/c1cc2c(cc1Br)OCO2)NCc1ccc(Cl)cc1 85.9%
CC(Cc1cccs1)NC(=O)NC1CCCCC1 (stereo not drawn) 92.6%
